About 83,000 compounds went through this panel and 20% of them were active in at least one assay; those are over-represented in the sample as a whole.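 Values shown are percent growth following 48 h exposure of cells in 96-well plates to a single concentration of compound; below 10 was considered active.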 Unmarked numbers belong to inactive results. Activity calls are given as the source filed them.
Columns and labels:
Test in all cases: NCI-60 one-dose screen, 48 h (100 = growth as untreated, 0 = no growth, -100 = all killed)
Conditions in all cases: 10 µM unless noted
[1] = system: HCT-15 colon
[2] = system: HT29 colon
[3] = system: SNB-75 CNS
[4] = system: SNB-19 CNS
[5] = system: U251 CNS
[6] = system: PC-3 prostate
[7] = system: SK-MEL-5 melanoma
[8] = system: UACC-62 melanoma
[9] = system: LOX IMVI melanoma
[10] = system: SK-MEL-28 melanoma

| Compound | growth [1] | growth [2] | growth [3] | growth [4] | growth [5] | growth [6] | growth [7] | growth [8] | growth [9] | growth [10] |
| --- | --- | --- | --- | --- | --- | --- | --- | --- | --- | --- |
| CCN1C(=O)N(c2ccccc2)C2NC(=S)N(/N=C/C=C/c3ccccc3)C21 (stereo not given) | 12.6% | 4.84% (active) | 35.5% | 22.6% | 13.9% | 14% | 3.14% (active) | 20% | 14.8% | 60.1% |
| CC(C)(C)c1cc(C(C)(C)c2ccccc2)cc(Cc2cc(C(C)(C)c3ccccc3)cc(C(C)(C)C)c2O)c1O | 95.8% | 93.3% | 94.5% | 106% | 94.3% | 74.9% | 97.4% | 92.3% | 89.5% | 106% |
| O=C(NNC(=S)Nc1ccccc1)c1ccncc1 | 101% | 99.6% | 102% | 110% | 105% | 90.1% | 109% | 109% | 101% | 115% |
| Cc1nc2cccc(NCCCCC(=O)NO)c2c(=O)n1-c1ccccc1 | 71.6% | 52.1% | 45.1% | 65.5% | 70.2% | 63% | 34.9% | 31.8% | 75.8% | 58.3% |
| CN(C)C(=O)c1cc2cnc(Nc3ccc(-c4csc5c(=S)cc(N6CCOCC6)oc45)cc3)nc2n1C1CCCC1 | 7.32% (active) | 5% (active) | -37.4% (active) | 10.6% | 7.08% (active) | -4.89% (active) | -30.4% (active) | -35.8% (active) | -39.8% (active) | 9.77% (active) |
| O=[N+]([O-])c1ccc2[nH]c3nccc(NCc4cccc(Cl)c4)c3c2c1 | 83.2% | 76.3% | 7.78% (active) | 53.3% | 43.1% | 67.5% | 83.7% | 82.2% | 81.4% | 101% |
| O=C(Nc1ncc(Cc2cccc(C(F)(F)F)c2)s1)c1ccc2c(c1)OCCO2 | 8.27% (active) | 4.83% (active) | 25.5% | 42.9% | 16.7% | 28.3% | -21.5% (active) | 39.9% | 40.8% | 73.1% |
| O=C(N=Nc1c(O)[nH]c2ccccc12)Nc1ccc(Br)cc1 | 77% | 97.6% | 105% | 96.5% | 101% | 91.9% | 81.9% | 79.3% | 78% | 89.3% |
| C=C(C)[C@@H]1CC[C@]2(C)[C@H](CC(=O)N[C@H]3[C@@H]4C[C@](C)(C(=O)OC)CC[C@]4(C)CC[C@]32C)[C@@]1(C)CCC#N | 68.6% | 70.9% | 96.5% | 89% | 79.9% | 42.9% | 49.7% | 68.3% | 96.9% | 104% |
| CCCCC1COc2cccc3c2N1C=C/C3=C\C(=O)N(C)c1cccc(Cl)c1 (stereo not given) | 99.4% | 109% | 93% | 91.5% | 101% | 89.6% | 102% | 85.9% | 99% | 104% |
| Fc1ccccc1-c1cnn2cc(-c3ccccc3)cnc12 | 90.5% | 105% | 81.7% | 94.1% | 98.9% | 88.5% | 101% | 91.5% | 98.7% | 113% |
| COC(=O)c1[nH]nc(OC)c1C1(C(C#N)c2nc3ccccc3s2)CCCc2ccccc21 (stereo not given) | 102% | 95.8% | 86.4% | 96.7% | 96.5% | 79.5% | 97.8% | 79.6% | 95% | 78.9% |
| CC[C@H](C)[C@H](NC(=O)[C@@H](N)CCC(N)=O)C(=O)N[C@@H](Cc1ccc(O)cc1)C(=O)N[C@@H](CCCCN)C(=O)N[C@@H](CCCCN)C(=O)N[C@@H](Cc1ccc(O)cc1)C(=O)N[C@@H](CCCNC(=N)N)C(=O)N[C@H](C(=O)N[C@@H](Cc1c[nH]c2ccccc12)C(=O)N[C@@H](Cc1ccc(O)cc1)C(=O)N[C@@H](CCCNC(=N)N)C(=O)N[C@@H](CCCCN)C(=O)N[C@@H](C)C(=O)N[C@@H](Cc1c[nH]c2ccccc12)C(=O)N[C@@H](CCCCN)C(=O)N[C@H](C(=O)N[C@@H](CC(C)C)C(=O)NCC(=O)N[C@@H](CCCCN)C(=O)N[C@H](C(N)=O)C(C)C)C(C)C)[C@@H](C)O | 4.9% (active) | 63.6% | 15.5% | 49.3% | 23.7% | -37% (active) | -38% (active) | -71.2% (active) | 69.8% | 16.3% |
| COc1ccc2c(c1)c(-c1nc(-c3c[nH]c4c(Cl)nccc34)cs1)cn2C | 64.3% | 84% | 82.9% | 105% | 86.5% | 72.6% | 45.4% | 87.8% | 80% | 105% |
| Cc1ccc(-c2nc(C#N)c(S(=O)(=O)N(C)C)o2)cc1 | 19.7% | 97.7% | 83.7% | 98.2% | 93.3% | 103% | 92.5% | 97.5% | 49.8% | 102% |
| O=C(/C=C/c1ccc(F)cc1)Nc1ncc(Cc2ccc(F)cc2)s1 | 26.1% | 13.7% | 23.2% | 58.1% | 33.6% | 31.9% | 2.79% (active) | 14.1% | 9.96% (active) | 67% |
| CC1=C2[C@@H](CC1)[C@]1(C)O[C@@](C3CC3)(C[C@H]1OC(=O)CO)[C@H]2OC(=O)/C=C/c1ccccc1 | 97% | 89.5% | 88.2% | 90% | 88.3% | 68% | 92.9% | 73.1% | 84% | 107% |
| CCNC(=S)n1nc(SC)c(C(=O)OCC)c1N | 96.3% | 102% | 89.5% | 93.6% | 109% | 102% | 96.1% | 81.6% | 95.4% | 102% |
| O=C(NCc1cccnc1)/C(=C\c1ccc(Br)cc1)S(=O)(=O)c1ccccc1 | -33.2% (active) | -72.2% (active) | 9.38% (active) | -2.37% (active) | -87.1% (active) | -0.986% (active) | -17.9% (active) | -31.3% (active) | -89.5% (active) | -39.3% (active) |
| O=C([C@H]1C[C@H]1c1ccc(S(F)(F)(F)(F)F)cc1)N1CCN(c2cc(Cl)ccc2C(F)(F)F)CC1 | 88.1% | 67.5% | 101% | 97.1% | 94.2% | 74.2% | 89.9% | 67.4% | 102% | 97.1% |
| CN(C)CCN1C(=O)c2c(c3c4ccccc4n4c3c3c2c2ccccc2n3C2CC(O)C(O)C4(C)O2)C1=O (stereo not given) | 15.5% | 6.62% (active) | 23.3% | 17.1% | 17.9% | 30.2% | 34.4% | 21.8% | 1.87% (active) | 64.5% |
| COC(=O)c1c2c(c(C)[n+]([O-])c1C)C(=O)C(NCCN1CCOCC1)=CC2=O | 69.1% | 27.4% | 106% | 87.5% | 83.6% | 75.2% | 48.5% | 68.4% | 57.2% | 95.2% |
| O=C(Nc1ccc(F)cc1)c1cc2cc(Nc3nc(-c4ccccc4)nc4ccccc34)ccc2oc1=O | 112% | 98.4% | 102% | 109% | 97.4% | 99.4% | 105% | 102% | 93.5% | 111% |
| COc1ccc(C/C(C)=C(/c2ccc(OCCN3CCCC3)cc2)c2ccc(OC(=O)NCc3ccccc3)cc2)cc1 | 61.4% | 18.6% | 71.1% | 85.6% | 67.1% | 67.3% | 77.8% | 84.8% | 84.4% | 84.7% |

Reference: PubChem BioAssay (NCI)
